# The supplement of paper PMC8728848
# The full list was thinned out, with the strongest signals kept by preference.
# Test system: Neu5Ac(a2-6)Gal(b1-3)GlcNAc(b1-3)[Gal(b1-4)GlcNAc(b1-6)]Gal(b1-4)Glc
# Test: glycan array binding signal (z-score within array); higher = stronger binding
# Settings: glycan notation: IUPAC condensed, linker removed
# In short: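 The binding signal is a Z-score computed within each array and averaged over linkers. Arrays of the same protein sequence at different concentrations or buffers were also averaged together. Data originate from 3228 arrays in the Consortium for Functional Glycomics database, kept only where the protein sequence was available.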
row,Substance,glycan array binding signal (z-score)
1,"SpGH101 (Streptococcus pneumoniae), Q8DR60",-0.168
2,"Wza (Escherichia coli), P0A930",0.652
3,Epa22,-0.487
